Assay results reported in PubChem BioAssay (NCATS).
Records with an inconclusive call do not appear. Where a call stands in place of a potency, no number is given. Calls of active or inactive are those of the source. Unless noted, calls follow the shape of the full dose curve.

Target: Androgen receptor (Homo sapiens) (UniProt P10275)
Test: qHTS assay for small molecule antagonists of androgen receptor signaling (AID 588516; active = well fitted curve in the direction sought with a large enough effect in the signal ratio, with a control signal flat, not every such curve was filed as active; the % refers to the signal ratio)
Conditions: AR-UAS-bla HEK293, beta-lactamase ratio, antagonist mode, 16 h; series mostly up to 76.8 µM
How it was run: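 HEK293 AR-UAS-bla cells, 10% dialyzed FBS medium; cpd titration + R1881 10 nM final, 16 h 37 C; CCF4 2 h RT; FRET ratio; IC50/efficacy via Hill fit.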

Androgen receptor (Homo sapiens), sequence (P10275 whole entry, looked up): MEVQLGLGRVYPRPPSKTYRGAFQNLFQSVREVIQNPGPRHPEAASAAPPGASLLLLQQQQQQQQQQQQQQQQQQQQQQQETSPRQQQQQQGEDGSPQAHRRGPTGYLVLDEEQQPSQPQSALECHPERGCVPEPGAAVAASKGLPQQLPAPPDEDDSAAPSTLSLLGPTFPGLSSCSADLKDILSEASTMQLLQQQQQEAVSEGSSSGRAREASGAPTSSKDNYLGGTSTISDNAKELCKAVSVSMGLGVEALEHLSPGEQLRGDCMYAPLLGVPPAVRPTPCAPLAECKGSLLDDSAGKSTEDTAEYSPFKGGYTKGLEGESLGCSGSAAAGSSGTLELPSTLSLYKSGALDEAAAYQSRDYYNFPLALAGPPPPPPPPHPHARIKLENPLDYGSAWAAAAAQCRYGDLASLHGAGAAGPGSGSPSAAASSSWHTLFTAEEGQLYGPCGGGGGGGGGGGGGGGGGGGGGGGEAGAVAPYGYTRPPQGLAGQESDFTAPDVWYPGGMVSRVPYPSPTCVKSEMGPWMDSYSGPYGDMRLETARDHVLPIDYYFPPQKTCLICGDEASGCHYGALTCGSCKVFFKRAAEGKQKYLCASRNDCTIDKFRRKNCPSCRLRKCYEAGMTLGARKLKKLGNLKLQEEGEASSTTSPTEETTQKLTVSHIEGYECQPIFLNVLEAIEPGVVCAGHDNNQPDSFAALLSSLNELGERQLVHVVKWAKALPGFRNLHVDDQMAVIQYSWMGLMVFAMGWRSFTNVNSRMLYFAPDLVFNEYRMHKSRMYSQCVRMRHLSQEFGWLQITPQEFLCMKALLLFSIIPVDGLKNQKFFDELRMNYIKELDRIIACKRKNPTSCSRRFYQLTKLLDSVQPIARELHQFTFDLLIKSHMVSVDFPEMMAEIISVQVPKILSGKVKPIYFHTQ

Row | SMILES | outcome
1 | CNc1nc(=O)n(C2CCCCC2)c(=O)n1C | inactive
2 | CCCCCCCC[Si](Cl)(Cl)Cl | inactive
3 | CCCCCCCOC(=O)c1ccccc1C(=O)OCCCCCCC | inactive
4 | C=Cc1ccc(P(c2ccccc2)c2ccccc2)cc1 | inactive
5 | CCCCCCCCCCCCCCCCCCN | inactive
6 | CC(=O)N(CCN(C(C)=O)C(C)=O)C(C)=O | inactive
7 | CCCC/C=C\CCCCCCCCO | inactive
8 | Nc1cc(Cl)nc(C(=O)O)c1Cl | inactive
9 | C[Si](Cl)(Cl)[Si](C)(Cl)Cl | inactive
10 | CCCCCCCCCc1ccccc1 | inactive
11 | CS/C(=N\O)C(=O)N(C)C | inactive
12 | C[Si](Cl)(Cl)c1ccccc1 | inactive
13 | COC(=O)c1c(Cl)nn(C)c1S(=O)(=O)NC(=O)Nc1nc(OC)cc(OC)n1 | inactive
14 | CC1(C)CC(NCCCCCCNC2CC(C)(C)NC(C)(C)C2)CC(C)(C)N1 | inactive
15 | Cc1ccc(C(=O)c2ccccc2)cc1 | inactive

Target: Bile acid receptor (Homo sapiens) (UniProt Q96RI1)
Test: qHTS assay for small molecule antagonists of farnesoid X receptor signaling (AID 588526)
Conditions: HEK293T FXR-UAS-bla, beta-lactamase ratio, antagonist mode; series mostly up to 76.7 µM
How it was run: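 Beta-lactamase reporter antagonist mode: HEK293T FXR-UAS-bla cells, titrated compound, CDCA stimulation, 16 h 37 C, CCF4 dye 2 h RT. Data normalized to CDCA 50 uM and DMSO; Hill-fit IC50.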

Bile acid receptor (Homo sapiens), sequence (Q96RI1 whole entry, looked up): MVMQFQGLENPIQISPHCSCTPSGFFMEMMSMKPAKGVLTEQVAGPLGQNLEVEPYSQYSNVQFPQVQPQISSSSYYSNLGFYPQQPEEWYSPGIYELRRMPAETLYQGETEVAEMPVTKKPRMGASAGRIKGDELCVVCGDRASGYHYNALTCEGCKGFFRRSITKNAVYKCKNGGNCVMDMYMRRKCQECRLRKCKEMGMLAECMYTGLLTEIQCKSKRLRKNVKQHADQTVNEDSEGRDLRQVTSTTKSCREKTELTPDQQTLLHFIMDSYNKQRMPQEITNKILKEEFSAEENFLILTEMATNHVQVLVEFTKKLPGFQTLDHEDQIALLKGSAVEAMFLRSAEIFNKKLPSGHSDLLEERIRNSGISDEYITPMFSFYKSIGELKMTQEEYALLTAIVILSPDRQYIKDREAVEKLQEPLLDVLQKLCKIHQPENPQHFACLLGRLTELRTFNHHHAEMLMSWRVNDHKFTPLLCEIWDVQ

Row | SMILES | Potency
16 | CNc1nc(=O)n(C2CCCCC2)c(=O)n1C | inactive
17 | CCCCCCCC[Si](Cl)(Cl)Cl | inactive
18 | CCCCCCCOC(=O)c1ccccc1C(=O)OCCCCCCC | inactive
19 | C=Cc1ccc(P(c2ccccc2)c2ccccc2)cc1 | inactive
20 | CCCCCCCCCCCCCCCCCCN | inactive
21 | CC(=O)N(CCN(C(C)=O)C(C)=O)C(C)=O | inactive
22 | CCCC/C=C\CCCCCCCCO | inactive
23 | Nc1cc(Cl)nc(C(=O)O)c1Cl | inactive
24 | C[Si](Cl)(Cl)[Si](C)(Cl)Cl | inactive
25 | CCCCCCCCCc1ccccc1 | inactive
26 | CS/C(=N\O)C(=O)N(C)C | inactive
27 | C[Si](Cl)(Cl)c1ccccc1 | inactive
28 | COC(=O)c1c(Cl)nn(C)c1S(=O)(=O)NC(=O)Nc1nc(OC)cc(OC)n1 | inactive
29 | CC1(C)CC(NCCCCCCNC2CC(C)(C)NC(C)(C)C2)CC(C)(C)N1 | inactive
30 | Cc1ccc(C(=O)c2ccccc2)cc1 | inactive

Target: Glucocorticoid receptor (Homo sapiens) (UniProt P04150)
Test: qHTS assay for small molecule agonists of glucocorticoid receptor signaling (AID 588532; active = well fitted curve in the direction sought with a large enough effect in the signal ratio, with a control signal flat; the % refers to the signal ratio)
Conditions: HeLa MMTV-bla, beta-lactamase ratio, agonist, 18 h; stronger effect = higher value; percent of dexamethasone control, DMSO zero
How it was run: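 Quantitative HTS using CellSensor MMTV-bla HeLa cells in charcoal/dextran-treated serum; compounds tested up to 92 uM. After 18 h at 37 C, CCF4 dye reported reporter induction.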

Glucocorticoid receptor (Homo sapiens), sequence (P04150 whole entry, looked up): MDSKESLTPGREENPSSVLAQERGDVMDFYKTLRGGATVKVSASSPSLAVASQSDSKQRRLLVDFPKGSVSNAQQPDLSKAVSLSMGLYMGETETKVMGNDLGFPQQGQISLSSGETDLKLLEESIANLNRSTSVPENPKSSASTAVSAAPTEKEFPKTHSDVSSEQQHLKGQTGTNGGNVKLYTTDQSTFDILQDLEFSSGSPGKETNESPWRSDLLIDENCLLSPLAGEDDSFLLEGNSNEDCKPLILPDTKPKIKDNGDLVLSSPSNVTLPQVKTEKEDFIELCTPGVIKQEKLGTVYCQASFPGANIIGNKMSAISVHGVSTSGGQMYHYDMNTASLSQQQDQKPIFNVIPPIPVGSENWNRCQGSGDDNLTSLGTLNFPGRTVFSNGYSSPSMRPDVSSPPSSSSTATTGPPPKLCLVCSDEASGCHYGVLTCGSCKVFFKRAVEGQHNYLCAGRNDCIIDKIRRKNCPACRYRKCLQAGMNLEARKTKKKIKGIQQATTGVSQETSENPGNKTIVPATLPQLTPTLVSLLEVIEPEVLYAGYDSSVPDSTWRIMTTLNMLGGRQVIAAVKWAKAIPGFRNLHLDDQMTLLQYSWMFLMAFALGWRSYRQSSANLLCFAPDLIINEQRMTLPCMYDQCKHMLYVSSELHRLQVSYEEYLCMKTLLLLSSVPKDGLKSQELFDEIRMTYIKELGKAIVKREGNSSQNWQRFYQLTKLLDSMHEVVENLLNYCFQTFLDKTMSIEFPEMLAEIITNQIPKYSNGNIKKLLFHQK

Row | SMILES | activation
31 | CNc1nc(=O)n(C2CCCCC2)c(=O)n1C | -5.96% (inactive)
32 | CCCCCCCC[Si](Cl)(Cl)Cl | -0.511% (inactive)
33 | CCCCCCCOC(=O)c1ccccc1C(=O)OCCCCCCC | -3.48% (inactive)
34 | C=Cc1ccc(P(c2ccccc2)c2ccccc2)cc1 | -2.27% (inactive)
35 | CCCCCCCCCCCCCCCCCCN | -6.46% (inactive)
36 | CC(=O)N(CCN(C(C)=O)C(C)=O)C(C)=O | -10.7% (inactive)
37 | Nc1cc(Cl)nc(C(=O)O)c1Cl | -6.13% (inactive)
38 | C[Si](Cl)(Cl)[Si](C)(Cl)Cl | -3.8% (inactive)
39 | CCCCCCCCCc1ccccc1 | -4.94% (inactive)
40 | CS/C(=N\O)C(=O)N(C)C | 1.45% (inactive)
41 | C[Si](Cl)(Cl)c1ccccc1 | 17.8% (inactive)
42 | COC(=O)c1c(Cl)nn(C)c1S(=O)(=O)NC(=O)Nc1nc(OC)cc(OC)n1 | -2.96% (inactive)
43 | CC1(C)CC(NCCCCCCNC2CC(C)(C)NC(C)(C)C2)CC(C)(C)N1 | -7.91% (inactive)
44 | Cc1ccc(C(=O)c2ccccc2)cc1 | 2.58% (inactive)

Target: Glucocorticoid receptor (Homo sapiens) (UniProt P04150)
Test: qHTS assay for small molecule antagonists of glucocorticoid receptor signaling (AID 588533; active = well fitted inhibition curve with a large enough effect in the signal ratio, with a control signal flat, not every such curve was filed as active; the % refers to the signal ratio;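 also: cells stimulated with 2 nM dexamethasone as agonist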)
Conditions: HeLa MMTV-bla, GRE beta-lactamase ratio, antagonist mode, 18 h; series mostly up to 76.8 µM
How it was run: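 Antagonist-mode qHTS: compound titrations added to GRE-bla HeLa cells, then dexamethasone 2 nM final; 18 h, 37 C. CCF4 FRET fluorescence normalized to dexamethasone and DMSO; IC50 from Hill fit.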

Row | SMILES | Potency
45 | CNc1nc(=O)n(C2CCCCC2)c(=O)n1C | inactive
46 | CCCCCCCC[Si](Cl)(Cl)Cl | inactive
47 | CCCCCCCOC(=O)c1ccccc1C(=O)OCCCCCCC | inactive
48 | C=Cc1ccc(P(c2ccccc2)c2ccccc2)cc1 | inactive
49 | CCCCCCCCCCCCCCCCCCN | inactive
50 | CC(=O)N(CCN(C(C)=O)C(C)=O)C(C)=O | inactive
51 | Nc1cc(Cl)nc(C(=O)O)c1Cl | inactive
52 | C[Si](Cl)(Cl)[Si](C)(Cl)Cl | inactive
53 | CCCCCCCCCc1ccccc1 | inactive
54 | CS/C(=N\O)C(=O)N(C)C | inactive
55 | C[Si](Cl)(Cl)c1ccccc1 | inactive
56 | COC(=O)c1c(Cl)nn(C)c1S(=O)(=O)NC(=O)Nc1nc(OC)cc(OC)n1 | inactive
57 | CC1(C)CC(NCCCCCCNC2CC(C)(C)NC(C)(C)C2)CC(C)(C)N1 | inactive
58 | Cc1ccc(C(=O)c2ccccc2)cc1 | inactive

System: not listed separately
Test: qHTS assay for small molecule antagonists of peroxisome proliferator-activated receptor delta signaling (AID 588535; active = well fitted inhibition curve with a large enough effect in the signal ratio, with a control signal flat, not every such curve was filed as active; the % refers to the signal ratio;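 as to max response: cells co-treated with a PPAR-delta agonist as stimulator during compound exposure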)
Conditions: HEK293T PPARd-UAS-bla, beta-lactamase FRET ratio, 18 h; 460 nm channel
How it was run: (§1)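 Antagonist-mode qHTS using GeneBLAzer PPAR-delta-UAS-bla HEK293T cells; compound exposure 18 hrs at 37 C over a titration. Ratiometric CCF4 fluorescence at 460/530 nm; concentration-response points fitted to the Hill equation.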

Row | SMILES | max response [%]
59 | CNc1nc(=O)n(C2CCCCC2)c(=O)n1C | 8.32
60 | CCCCCCCC[Si](Cl)(Cl)Cl | -4.76
61 | CCCCCCCOC(=O)c1ccccc1C(=O)OCCCCCCC | -7.26
62 | C=Cc1ccc(P(c2ccccc2)c2ccccc2)cc1 | 16.9
63 | CCCCCCCCCCCCCCCCCCN | 13.6
64 | CC(=O)N(CCN(C(C)=O)C(C)=O)C(C)=O | 30.1
65 | CCCC/C=C\CCCCCCCCO | 56.8
66 | Nc1cc(Cl)nc(C(=O)O)c1Cl | -21.2
67 | C[Si](Cl)(Cl)[Si](C)(Cl)Cl | -5.47
68 | CCCCCCCCCc1ccccc1 | 1.13
69 | CS/C(=N\O)C(=O)N(C)C | 31.5
70 | C[Si](Cl)(Cl)c1ccccc1 | 44.2
71 | COC(=O)c1c(Cl)nn(C)c1S(=O)(=O)NC(=O)Nc1nc(OC)cc(OC)n1 | -24.6
72 | Cc1ccc(C(=O)c2ccccc2)cc1 | -13.1

Target: Peroxisome proliferator-activated receptor delta (Homo sapiens) (UniProt Q03181)
Test: as above
Conditions: HEK293T PPARd-UAS-bla, beta-lactamase FRET ratio, 18 h; series mostly up to 76.7 µM
How it was run: as §1

Peroxisome proliferator-activated receptor delta (Homo sapiens), sequence (Q03181 whole entry, looked up): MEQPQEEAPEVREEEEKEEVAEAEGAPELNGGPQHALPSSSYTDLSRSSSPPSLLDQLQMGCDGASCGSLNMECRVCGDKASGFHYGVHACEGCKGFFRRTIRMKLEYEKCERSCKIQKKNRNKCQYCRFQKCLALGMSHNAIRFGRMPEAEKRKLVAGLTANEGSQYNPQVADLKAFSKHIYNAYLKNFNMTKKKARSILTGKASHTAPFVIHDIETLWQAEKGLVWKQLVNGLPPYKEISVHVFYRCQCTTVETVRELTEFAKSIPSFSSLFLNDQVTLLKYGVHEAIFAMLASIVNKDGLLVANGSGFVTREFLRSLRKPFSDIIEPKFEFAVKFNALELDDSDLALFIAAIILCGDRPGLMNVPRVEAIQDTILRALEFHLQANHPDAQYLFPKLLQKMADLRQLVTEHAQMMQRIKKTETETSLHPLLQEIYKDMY

Row | SMILES | Potency
73 | CNc1nc(=O)n(C2CCCCC2)c(=O)n1C | inactive
74 | CCCCCCCC[Si](Cl)(Cl)Cl | inactive
75 | CCCCCCCOC(=O)c1ccccc1C(=O)OCCCCCCC | inactive
76 | C=Cc1ccc(P(c2ccccc2)c2ccccc2)cc1 | inactive
77 | CCCCCCCCCCCCCCCCCCN | inactive
78 | CC(=O)N(CCN(C(C)=O)C(C)=O)C(C)=O | inactive
79 | CCCC/C=C\CCCCCCCCO | inactive
80 | Nc1cc(Cl)nc(C(=O)O)c1Cl | inactive
81 | C[Si](Cl)(Cl)[Si](C)(Cl)Cl | inactive
82 | CCCCCCCCCc1ccccc1 | inactive
83 | CS/C(=N\O)C(=O)N(C)C | inactive
84 | C[Si](Cl)(Cl)c1ccccc1 | inactive
85 | COC(=O)c1c(Cl)nn(C)c1S(=O)(=O)NC(=O)Nc1nc(OC)cc(OC)n1 | inactive
86 | Cc1ccc(C(=O)c2ccccc2)cc1 | inactive
